Source: PubChem BioAssay AID588579 (National Center for Advancing Translational Sciences (NCATS), 2011)
The whole screen tested about 400,000 compounds, of which about 2,200 (0.55%) were called active. Where a call stands in place of a potency, no number is given. Inconclusive results (about 1%) are left out. This is one part of a sample in which actives are shown more often than they occur. A number with no mark means an inactive call. Calls follow the shape of the dose curve; as a rule, active = well fitted inhibition curve with a large enough effect; inconclusive = small, poorly fitted or top-dose-only effect, or another doubt; inactive = no such curve, though single readings can be large or run the other way.

These molecules were tested against DNA polymerase kappa (Homo sapiens) (UniProt Q9UBT6) (assay: qHTS for Inhibitors of Polymerase Kappa). Details: purified Pol kappa, fluorescent DNA synthesis assay, 10 min; series mostly up to 107 µM.
In short: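 Enzyme at 10 nM met test compounds for 15 min at room temperature. Substrate addition (50 nM final) began the reaction, which was monitored by fluorescence at 0 and 10 min.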
Potency is read from the fitted curve at half-maximal effect.

DNA polymerase kappa (Homo sapiens), sequence (Q9UBT6 whole entry, looked up): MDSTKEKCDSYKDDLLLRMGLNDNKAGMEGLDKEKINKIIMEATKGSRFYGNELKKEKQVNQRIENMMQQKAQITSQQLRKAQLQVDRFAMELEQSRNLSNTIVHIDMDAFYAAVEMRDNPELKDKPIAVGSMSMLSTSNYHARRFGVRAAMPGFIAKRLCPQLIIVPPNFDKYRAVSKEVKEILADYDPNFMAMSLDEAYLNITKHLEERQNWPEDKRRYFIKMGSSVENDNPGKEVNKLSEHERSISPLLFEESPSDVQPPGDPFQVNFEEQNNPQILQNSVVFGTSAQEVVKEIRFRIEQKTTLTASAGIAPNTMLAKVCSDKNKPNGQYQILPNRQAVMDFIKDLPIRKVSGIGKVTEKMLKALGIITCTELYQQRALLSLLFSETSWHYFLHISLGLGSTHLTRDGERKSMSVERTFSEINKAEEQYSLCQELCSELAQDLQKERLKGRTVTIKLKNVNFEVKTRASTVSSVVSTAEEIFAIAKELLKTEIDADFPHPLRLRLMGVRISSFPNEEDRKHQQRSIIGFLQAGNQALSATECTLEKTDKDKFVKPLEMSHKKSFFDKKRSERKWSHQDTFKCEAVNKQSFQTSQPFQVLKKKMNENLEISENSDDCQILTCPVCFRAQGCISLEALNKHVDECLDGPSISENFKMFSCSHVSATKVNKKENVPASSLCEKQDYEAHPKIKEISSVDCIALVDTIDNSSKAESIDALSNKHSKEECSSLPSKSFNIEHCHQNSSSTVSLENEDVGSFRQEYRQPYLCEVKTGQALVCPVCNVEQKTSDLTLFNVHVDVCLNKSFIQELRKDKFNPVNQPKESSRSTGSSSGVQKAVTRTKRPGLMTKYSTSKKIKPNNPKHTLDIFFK

Q: For `O=C(Nc1ccccc1)c1ccccc1OCc1ccccc1`, which Potency is on record?
A: inactive

Q: How did the Potency turn out when `COc1cc(OC)c(OC)cc1/C=C1\C=Cc2ccccc21` was run?
A: inactive

Q: With `COCCNc1ncnc2ccc(-c3cccnc3)cc12` as the molecule, how does the Potency read?
A: inactive

Q: With `O=C(c1cc(C(F)(F)F)cc(C(F)(F)F)c1)N1CCC2(CCCN(Cc3ccncc3)C2)CC1` as the molecule, how does the activity, negative = inhibition read?
A: -8.33% [at 60.1 µM]

Q: Which Potency does the source give for `O=C(c1cccc(F)c1)N1CCC2(CCCN(Cc3ccncc3)C2)CC1` here?
A: inactive

Q: How did the Potency turn out when `COC(=O)c1ccc2c(c1)N(CC(=O)Nc1ccc(C)c(C)c1)C(=O)c1ccccc1S2` was run?
A: inactive

Q: With `O=c1c(-c2ccc(F)cc2)nc2cnc(N3CCNCC3)nc2n1Cc1cccs1` as the molecule, how does the Potency read?
A: inactive

Q: With `Cc1ccc(C(=O)N/C(=C\c2ccco2)C(=O)NC2CCS(=O)(=O)C2)cc1` (centres undefined) as the molecule, how does the Potency read?
A: inactive

Q: For `O=C(c1ccco1)N1CCC2(CC1)CCN(c1ncccn1)CC2`, which Potency is on record?
A: inactive

Q: `COCCn1c(=O)c(CCc2ccccc2)nc2cncnc21` was tested. Which Potency did it give?
A: inactive

Q: Which Potency does the source give for `O=C(/C=C/c1ccco1)NC(=S)Nc1ccccc1Br` here?
A: 50.1 µM (active)

Q: How did the Potency turn out when `C=C1c2c(Cl)ccc(O)c2C(O)=C2C(=O)[C@]3(O)C(O)=C(C(N)=O)C(=O)[C@@H](N(C)C)[C@@H]3[C@@H](O)C12` (some centres undefined) was run?
A: 3.98 µM (active)

Q: With `COc1ccc(Cc2nnc(NC(=O)Cc3cccs3)s2)cc1` as the molecule, how does the Potency read?
A: 14.1 µM (active)

Q: For `N#Cc1ccccc1-c1ccc2ncnc(NCc3cccnc3)c2c1`, which activity, negative = inhibition is on record?
A: -18.2% [at 60.1 µM]

Q: For `CCCCCCCNc1ccc(/C=C/c2ccnc3ccccc23)cc1`, which Potency is on record?
A: inactive

Q: Which Potency does the source give for `CCN(CC)/[N+]([O-])=N/OCOC(=O)Cc1c(C)n(C(=O)c2ccc(Cl)cc2)c2ccc(OC)cc12` here?
A: inactive

Q: For `COc1ccc(NC(=O)COCc2cc(-c3ccco3)on2)cc1`, which Potency is on record?
A: inactive

Q: For `Cc1nc2cnc(Oc3cccc(Cl)c3)nc2n(C2CC2)c1=O`, which Potency is on record?
A: inactive

Q: With `CC(C)c1ccc(Nc2nnc(SCC(=O)c3nnc(-c4ccccc4)o3)s2)cc1` as the molecule, how does the Potency read?
A: 79.4 µM (active)

Q: Which Potency does the source give for `CCOc1ccccc1/C=c1\sc2nc(-c3ccco3)nn2c1=O` here?
A: 89.1 µM (active)

Q: `Cc1ccc(/C=C/C(=O)OCC(=O)NCc2ccc(Cl)cc2)o1` was tested. Which Potency did it give?
A: inactive

Q: `CCOc1ccc(NC(=O)c2ncoc2-c2ccco2)cc1` was tested. Which Potency did it give?
A: inactive

Q: Which Potency does the source give for `Brc1ccc(C2=NCCC(c3ccccc3)O2)cc1` (centres undefined) here?
A: inactive

Q: For `CC(=O)OC1C([N+]2(C)CCCCC2)C[C@H]2C3CC[C@H]4C[C@H](OC(C)=O)C([N+]5(C)CCCCC5)CC4(C)C3CCC12C` (some centres undefined), which activity, negative = inhibition is on record?
A: -5.47% [at 19.4 µM]

Q: Which Potency does the source give for `COc1ccc(CNc2ncnc3ccc(-c4cccnc4)cc23)c(OC)c1` here?
A: inactive

Q: How did the Potency turn out when `COCCn1c(=O)c(-c2ccc(OC)cc2)nc2cnc(Oc3cccc(Cl)c3)nc21` was run?
A: inactive

Q: Which Potency does the source give for `CN1C(=O)/C(=C/c2ccco2)SC1=Nc1cccc(C(=O)O)c1` here?
A: 20 µM (active)

Q: With `O=C1NN(c2ccccc2)C(=O)/C1=C/c1ccc(-c2cccc(C(=O)O)c2)o1` as the molecule, how does the Potency read?
A: 44.7 µM (active)

Q: With `COc1cccc(-c2nc(Nc3ccncc3)c3ccccc3n2)c1` as the molecule, how does the Potency read?
A: inactive

Q: `COc1c2c(cc3occ(-c4ccc5c(c4)OCO5)c(=O)c13)OC(C)(C)C=C2` was tested. Which Potency did it give?
A: inactive

Q: Which Potency does the source give for `CCc1ccccc1NS(=O)(=O)c1ccc2nc(-c3ccccc3)[nH]c2c1` here?
A: inactive

Q: `Cc1csc[n+]1CCC1CCCCC1` was tested. Which Potency did it give?
A: inactive

Q: For `O=C1COc2c1ccc(O)c2O`, which Potency is on record?
A: 25.1 µM (active)

Q: With `CC(C)=CCC/C(C)=C/CC/C(C)=C/CC/C(C)=C/CO` as the molecule, how does the Potency read?
A: inactive

Q: How did the Potency turn out when `CC(C)(C)C1C/C(=C/c2ccco2)C(=O)/C(=C/c2ccco2)C1` (centres undefined) was run?
A: inactive

Q: For `CN1[C@H]2CC(OC(=O)[C@@H](CO)c3ccccc3)C[C@H]1[C@H]1O[C@H]12` (some centres undefined), which activity, negative = inhibition is on record?
A: -3.18% [at 12 µM]

Q: For `Nc1ncn(C2OC(CO)C(O)C2O)c(=O)n1` (centres undefined), which Potency is on record?
A: inactive

Q: Which Potency does the source give for `Cc1cccc(C(=O)NC(=S)N2CCN(c3ccc([N+](=O)[O-])cc3)CC2)c1` here?
A: inactive

Q: For `NC(=O)[C@H]1CC2(CC(c3cccc(NC(=O)[C@H]4CCC(=O)N4)c3)=NO2)CN1C(=O)c1ccccc1C(=O)c1ccccc1` (some centres undefined), which Potency is on record?
A: inactive

Q: `O=C(c1cnccn1)N1CCC2(CCN(Cc3cc(C(F)(F)F)cc(C(F)(F)F)c3)CC2)CC1` was tested. Which Potency did it give?
A: inactive

Q: With `COc1cc(OC)c(/C=C/c2ccnc3ccccc23)c(OC)c1` as the molecule, how does the Potency read?
A: inactive

Q: With `CC(C)(CNC(=O)c1ccc(Cl)c(S(=O)(=O)N2CCc3ccccc3C2)c1)N1CCOCC1` as the molecule, how does the Potency read?
A: inactive

Q: For `COc1ccc(S(=O)(=O)N2CCN(CC(=O)N3CCOCC3)CC2)cc1OC`, which Potency is on record?
A: inactive

Q: With `OCCC(O)CO` (centres undefined) as the molecule, how does the Potency read?
A: inactive
